# MARV entry inh – inhibitors of Marburg virus binding or cell entry; Potency, µM (titrated, usually from 37.8 µM), for inactives: at the highest dose activity change, negative = inhibition, most hits filed as inhibitors; 1.8% of 300,000 active; Marburg virus pseudotyped entry inhibition, cell reporter; calls by dose curve; tested in HEK293 cells; also: potency is read from the fitted curve at half-maximal effect
# HCV inhibitor – HCV inhibition. Huh7.5.1 HCVcc-Cre infection, luciferase reporter, 44 h. Potency, µM (series often up to 41.8 µM), for the others: at the top dose activity change, negative = inhibition, usual class: inhibitors. 3.4% of 340,000 active. AID 651820; active = well fitted inhibition curve with a large enough effect; inconclusive = small, poorly fitted or top-dose-only effect, or another doubt; inactive = no such curve, though single readings can be large or run the other way; also: potency is read from the fitted curve at half-maximal effect
#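 Luciferase read-out (15 sec integration) after a 15 min room-temperature substrate step quantifies HCVcc-Cre infection. Cells, 1,000 per well, had compound added 4 h post-plating, then virus at ~0.5 moi, and were cultured 44 h.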
# Vaccinia mCherry – inhibitors of vaccinia virus infection (mCherry reporter signal). 0.63% of 310,000 active. Potency, µM (series often up to 36.5 µM), inactives show top-dose activity change, negative = inhibition, hits mostly inhibitors. Vaccinia virus mCherry reporter infection, fluorescence. AID 720579; calls by dose curve; tested in A549 cells; also: potency is read from the fitted curve at half-maximal effect; nearly all actives have a fitted effect of over 35% in size
# HCMV antiviral – human cytomegalovirus inhibition. HFF cells, HCMV-luciferase reporter, 72 h; stronger effect = lower value. activity change, negative = inhibition, % at 57.5 µM. 4.5% of 410,000 active; in the data active = activity change below about -60%; inconclusive = no clear call, values can overlap the other calls; inactive = above about -39%
#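 Human foreskin fibroblasts infected with luciferase-reporter HCMV at MOI 1 PFU/cell, compounds at two doses. Luciferase measured 72 h post infection; normalized to buffer-only basal and Salinomycin (10uM) controls.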
# Lassa entry inh – inhibitors of Lassa virus binding or cell entry; Potency, µM (series often up to 37.9 µM), without a hit: top-dose activity change, negative = inhibition, usual class: inhibitors; 1.2% of 300,000 active; Lassa virus pseudotype entry inhibition, cell reporter; AID 540256; calls by dose curve; tested in HEK293 cells; also: potency is read from the fitted curve at half-maximal effect; nearly all actives have a fitted effect of over 50% in size
# VACV Venus inh – vaccinia inhibition (Venus reporter) | Potency, µM (highest dose often 36.5 µM), inactives show at the top dose activity change, negative = inhibition, most hits filed as inhibitors | Vaccinia virus Venus reporter expression, fluorescence | AID 720580 | 0.46% of 330,000 active; calls by dose curve; tested in A549 cells; also: potency is read from the fitted curve at half-maximal effect; nearly all actives have a fitted effect of over 30% in size
# Numbers without * were called inactive; i = inactive; ? = inconclusive; / = not tested or not shown; [ ] = remark or other dose. Compounds with a hit are over-represented: about 7.8% of the library has one in this group of screens. % is scaled to controls: 0 for no effect and ±100 for the full control effect.
SMILES,MARV entry inh,HCV inhibitor,Vaccinia mCherry,HCMV antiviral,Lassa entry inh,VACV Venus inh
O=C(NCc1ccc(Cl)cc1)c1cnc2sc(N3CCCC3)nn2c1=O,/,/,-15%,-15,-10%[46.1 µM],-14%
COc1c(Cl)cc(Cl)cc1/C=C/C(=O)c1ccc(NC(=O)c2cccs2)cc1,11µM*,14µM*,11µM*,-99*,?,10µM*
COc1ccc(OC)c(-c2nc(C(=O)NC3CCN(Cc4ccccc4)CC3)cc3c2[nH]c2ccccc23)c1,/,6.3µM*,-29%,25,/,-19%
CCn1ncc(C2=NOC(C(=O)Nc3c(C)n(C)n(-c4ccccc4)c3=O)C2)c1C (stereo not given),/,15%,13%,-13,/,3%
CS(=O)(=O)NCCSc1nnnn1-c1ccccc1,?,-1%,/,16,4%,-8%
Cc1cc(C)c(C#N)c(SCCS(=O)(=O)c2ccc(C(C)(C)C)cc2)n1,?,?,3.5µM*,?,-13%,4.5µM*
O=C(NCc1ccccc1Cl)c1ccccc1NC(=O)c1nsc2ccccc12,/,/,-12%[7.34 µM],-37,1%[46.1 µM],-7%[7.34 µM]
CC(=O)c1cn(CCOc2ccc(F)cc2)c2ccccc12,/,13µM*,/,9,/,/
Fc1ccc(NC(=S)NCCc2ccc(Cl)cc2)cc1,?,8%,i,-69*,20%,-16%
CCOc1ccc(N(CC(=O)Nc2ccccc2OCC)S(=O)(=O)c2c(C)noc2C)cc1,/,11µM*,/,-86*,/,/
COc1ccccc1NC(=O)C(Sc1ccccc1)c1ccccc1 (stereo not given),-16%,-11%,-6%,33,?,-14%
COc1ccc(CNC(=O)COc2ccc(S(=O)(=O)N3CCCCC3)cc2)cc1,2%,-2%,i,8,-13%,-17%
CCNC(=O)C1(C)CCN(C(=O)c2ccc(C#N)cc2)C1 (stereo not given),/,/,7%,-13,/,5%
COc1cc2[nH]c(=O)n(CCC(=O)N3CCN(c4cc(Cl)ccc4C)CC3)c(=O)c2cc1OC,?,?,/,-64*,-23%,/
Cc1ccc(-c2cc(C(=O)NC3CCCC3)no2)cc1,10µM*,12%,-8%,55,-12%[46.1 µM],-7%
CCOc1cc(C(=O)N2CCc3c([nH]c4ccccc34)C2c2ccccc2)cc(OCC)c1OCC (stereo not given),/,/,i,-19,?,-14%
O=C(CCc1c[nH]c2ccccc12)N1CCN(c2ccc(O)cc2)CC1,?,?,?,-65*,?,?
CCc1ccc2oc(-c3cc(NC(=O)c4cc([N+](=O)[O-])ccc4N4CCOCC4)ccc3Cl)nc2c1,?,/,10%,24,1%[46.1 µM],-6%
COc1ccc(-c2cc3nc(C)c(CCC(=O)N4CCN(c5cc(C)ccc5C)CC4)c(C)n3n2)c(OC)c1,-2%[46.1 µM],/,?,2,13%[46.1 µM],?
CCn1c(-c2ccccc2Cl)nn(CC(=O)NCCc2ccccc2)c1=S,-35%,-1%,i,-26,5%,-10%
COc1ccc(COc2cc(-c3cccc(OC)c3)nc3ccc(N)cc23)cc1,?,?,?,-90*,?,?
CCCc1c(-c2ccccc2Br)ncn1Cc1ccccc1OC,/,/,-18%,-73*,/,-17%
COc1ccc(/C=N/NC(=O)C(=O)/C=C2\NC3(CCCC3)Cc3ccccc32)cc1,?,10µM*,?,-11,-23%,?
O=C(CSc1nnc(SCc2ccc(Cl)cc2)s1)N/N=C/c1ccc(C(=O)O)cc1,7%[46.1 µM],10%,?,-2,-15%,-16%
O=C(O)c1cc(=O)c2c3nc4ccccc4oc-3cc(=O)c2[nH]1,/,/,-10%,/,/,-10%
SMILES,MARV entry inh,HCV inhibitor,Vaccinia mCherry,HCMV antiviral,Lassa entry inh,VACV Venus inh
CC(OC(=O)c1ccccc1NS(=O)(=O)c1cccc(C(F)(F)F)c1)C(=O)N(C)Cc1ccccc1 (stereo not given),7.1µM*,?,-8%,?,?,-15%
CCc1ccc(-c2cn3c(n2)SCC3)cc1,?,6%,?,83,-15%[46.1 µM],-19%
COc1ccc(Nc2oc(-c3ccc(Cl)cc3)nc2C#N)cc1,?,?,?,54,-4%,?
Cc1ccc(-n2c(=O)c3sc4ccccc4c3n(CC(=O)NC3CCCC3)c2=O)cc1C,0%[46.1 µM],/,-24%,-71*,1%[46.1 µM],-27%
CCOC(=O)c1c(-c2ccccc2)csc1NC(=O)CSc1nnnn1C,?,7.1µM*,/,-32,?,/
COc1ccccc1CCNc1ncnc2nc[nH]c12,/,/,-26%,/,/,?
CCOc1ccc(C(=O)N2CCn3c2nc2ccccc23)cc1,?,12%,10%,?,?,4%
Cc1cc(N(CCO)CCO)ccc1N=Nc1cc(F)ccc1F,?,?,-23%,-12,18%,?
CCc1ccc(C(=O)CN(C#N)c2nc(C)cc(C)n2)cc1,11µM*,?,?,?,?,?
COc1ccc(OCC(=O)c2c[nH]c3ccccc23)cc1,-1%[46.1 µM],10%,-7%,14,/,-8%
CCCC12CN3CC(CCC)(CN(C1)C3c1c[nH]c3ccccc13)C2=O (stereo not given),/,/,-9%,36,1%[46.1 µM],-16%
COc1ccc(S[C@@H]2C[C@@H](C(=O)Nc3ccc4nccnc4c3)N(C3Cc4ccccc4C3)C2)cc1,/,/,-12%,/,/,-1%
Cc1ccc(Nc2c(-c3cccnc3)nc3ccc(Cl)cn23)cc1,1%[46.1 µM],/,i,-4,-28%[46.1 µM],-14%
CN(C)c1cccc(C(=O)OC(C(=O)Nc2ccc(Cl)cc2C(F)(F)F)c2ccccc2)c1 (stereo not given),?,-16%,-4%,-63*,?,-19%
CCCc1ccc(C(=O)NC(=O)c2ccccc2O)cc1,8.9µM*,?,i[7.34 µM],-89*,10µM*,-2%[7.34 µM]
CC1=C(/C=C/C(C)=C/C=C/C(C)=C\CO)C(C)(C)CCC1,/,/,-19%,/,/,-13%
Cc1cccc(NC(=O)c2ccc([N+](=O)[O-])s2)n1,/,16%,/,-78*,/,/
COc1cccc(OCc2cc(C(=O)N(Cc3nccn3C)C(C)C)no2)c1,/,-5%,/,-27,/,/
COc1ccc(-c2noc(C3CCCN(C(=O)c4ccccc4C)C3)n2)cc1 (stereo not given),?,32µM*,-17%,-39,-29%[46.1 µM],-10%
Cc1ccc2[nH]c3c(NCc4ccccc4)ncnc3c2c1,/,7.9µM*,/,?,/,/
CC(=O)N(C(C)=O)c1ncc2c([nH]c3ccccc32)c1C#N,?,-8%,11µM*,-77*,-14%,?
COc1ccccc1CNc1nc(NCc2ccccc2)nc2ccsc12,/,/,-18%,?,/,?
COc1ccc(OCC(O)CNCCOc2ccccc2OC)c(C(C)(C)C)c1 (stereo not given),/,18µM*,/,-67*,/,/
